Source: PubChem BioAssay
For some assays here: Measured potencies and affinities stand elsewhere. Active and inactive are the calls of the source. Unless noted, the rule behind the calls is not given here.

What was measured:
[1] = antimalarial activity against Dd2 strain (AID 2302;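 active = growth inhibition above 50% at the single 2 µM test dose, taken to imply half-maximal potency below 2 µM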;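 note: 0% = DMSO untreated growth and 100% = chloroquine plus artemisinin killed control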); details: P. falciparum Dd2 in RBCs, LDH growth readout, 72 h; at 2 µM; active compounds read high
[2] = HepG2 cytotoxicity, primary screen, cytotoxicity control for P. falciparum antimalarial project, cell-based, ATP luminescence (AID 2303;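 active = inhibition above 50%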;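 note: 0% = DMSO wells and 100% = digitonin-killed cells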); details: HepG2 viability, 24-48 h, at 10 µM, active compounds read high
[3] = biological target: L-lactate dehydrogenase (Plasmodium falciparum (isolate CDC / Honduras)) (UniProt Q27743); assay: PfLDH activity inhibition – cell lysate, 3D7 strain, counter-screen for P. falciparum growth inhibition project (AID 2304);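 note: 0% = vehicle and 100% = reference inhibitor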; details: P. falciparum 3D7 crude extract, LDH APAD/NBT absorbance; at 2 µM; active compounds read high
Chain of L-lactate dehydrogenase (Plasmodium falciparum (isolate CDC / Honduras)) (Q27743 whole entry, looked up): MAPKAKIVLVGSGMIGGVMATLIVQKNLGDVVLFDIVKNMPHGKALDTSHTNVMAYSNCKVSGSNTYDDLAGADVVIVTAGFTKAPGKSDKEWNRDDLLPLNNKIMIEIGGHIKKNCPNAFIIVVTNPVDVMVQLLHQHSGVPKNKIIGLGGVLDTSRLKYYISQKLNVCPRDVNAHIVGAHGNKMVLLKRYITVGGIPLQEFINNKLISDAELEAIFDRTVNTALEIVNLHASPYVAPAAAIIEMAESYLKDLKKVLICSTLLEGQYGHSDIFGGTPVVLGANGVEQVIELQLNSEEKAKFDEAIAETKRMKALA

[4] = inhibition of 3D7 malaria parasite growth – strain 3D7 (AID 2306);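 note: 0% = DMSO wells and 100% = chloroquine plus artemisinin control wells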; details: P. falciparum 3D7 erythrocytic growth, LDH absorbance, 72 h; at 2 µM; active compounds read high
[5] = biological target: Calcium-dependent protein kinase 1 (Plasmodium falciparum (isolate 3D7)) (UniProt P62344); assay: PfCDPK1 kinase inhibitors, biochemical, TCAMS library (AID 1159585; cut-off not given, nearly all actives have IC50 up to about 0.98 µM;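 note: inhibitors leave more ATP so luminescence rises with inhibition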); details: recombinant PfCDPK1, Kinase-Glo ATP depletion luminescence
Chain of Calcium-dependent protein kinase 1 (Plasmodium falciparum (isolate 3D7)) (P62344 whole entry, looked up): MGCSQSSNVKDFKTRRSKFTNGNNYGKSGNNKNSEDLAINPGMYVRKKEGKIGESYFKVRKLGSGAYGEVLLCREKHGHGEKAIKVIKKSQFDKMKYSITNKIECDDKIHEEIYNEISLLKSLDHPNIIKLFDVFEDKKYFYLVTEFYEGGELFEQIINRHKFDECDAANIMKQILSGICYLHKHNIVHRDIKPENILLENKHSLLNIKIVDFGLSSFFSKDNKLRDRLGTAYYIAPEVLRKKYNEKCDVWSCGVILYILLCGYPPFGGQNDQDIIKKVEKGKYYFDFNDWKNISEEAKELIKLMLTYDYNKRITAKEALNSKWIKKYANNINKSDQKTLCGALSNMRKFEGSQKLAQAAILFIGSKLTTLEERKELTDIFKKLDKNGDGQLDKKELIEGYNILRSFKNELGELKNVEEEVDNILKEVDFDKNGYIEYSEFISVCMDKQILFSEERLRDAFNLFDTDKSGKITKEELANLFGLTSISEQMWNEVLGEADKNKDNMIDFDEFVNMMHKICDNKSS

[6] = biological target: Plasmodium falciparum protein kinase 6 (PK6, PF3D7_1337100) (UniProt Q8IDW1); assay: PfPK6 kinase inhibitors, biochemical, TCAMS library (AID 1159586); details: recombinant PfPK6, Kinase-Glo ATP depletion luminescence
Chain of Plasmodium falciparum protein kinase 6 (PK6, PF3D7_1337100) (Q8IDW1 1-305): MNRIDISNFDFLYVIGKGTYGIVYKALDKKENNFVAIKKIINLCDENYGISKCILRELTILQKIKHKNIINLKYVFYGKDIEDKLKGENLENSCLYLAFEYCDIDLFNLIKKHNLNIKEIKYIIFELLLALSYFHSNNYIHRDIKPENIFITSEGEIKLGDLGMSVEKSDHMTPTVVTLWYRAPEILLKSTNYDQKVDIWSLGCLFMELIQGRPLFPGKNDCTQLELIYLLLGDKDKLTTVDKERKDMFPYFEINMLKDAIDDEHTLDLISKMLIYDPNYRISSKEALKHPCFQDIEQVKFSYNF

[7] = biological target: Protein kinase 7 (PK7), Plasmodium falciparum 3D7 (PF3D7_0213400) (UniProt Q7YTF7); assay: inhibition of Plasmodium PK7 catalytic activity – biochemical, TCAMS antimalarial set, Kinase-Glo luminescence (AID 1159587); details: recombinant PfPK7, Kinase-Glo ATP depletion luminescence
Chain of Protein kinase 7 (PK7), Plasmodium falciparum 3D7 (PF3D7_0213400) (Q7YTF7 1-343): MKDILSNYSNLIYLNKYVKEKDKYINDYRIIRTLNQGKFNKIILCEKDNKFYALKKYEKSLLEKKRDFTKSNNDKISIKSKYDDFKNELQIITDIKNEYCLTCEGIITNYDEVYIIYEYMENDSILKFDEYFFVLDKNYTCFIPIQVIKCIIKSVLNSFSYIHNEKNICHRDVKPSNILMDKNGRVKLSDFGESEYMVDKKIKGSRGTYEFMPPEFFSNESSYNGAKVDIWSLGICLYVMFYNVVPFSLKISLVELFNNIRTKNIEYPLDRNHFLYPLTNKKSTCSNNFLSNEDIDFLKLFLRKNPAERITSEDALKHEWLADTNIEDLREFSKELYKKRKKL

[8] = biological target: Calcium-dependent protein kinase 4 (Plasmodium falciparum (isolate 3D7)) (UniProt Q8IBS5); assay: PfCDPK4 kinase inhibitors, biochemical, TCAMS library (AID 1159588; cut-off not given, nearly all actives have IC50 up to about 0.91 µM); details: recombinant PfCDPK4, Kinase-Glo ATP depletion luminescence
Chain of Calcium-dependent protein kinase 4 (Plasmodium falciparum (isolate 3D7)) (Q8IBS5 whole entry, looked up): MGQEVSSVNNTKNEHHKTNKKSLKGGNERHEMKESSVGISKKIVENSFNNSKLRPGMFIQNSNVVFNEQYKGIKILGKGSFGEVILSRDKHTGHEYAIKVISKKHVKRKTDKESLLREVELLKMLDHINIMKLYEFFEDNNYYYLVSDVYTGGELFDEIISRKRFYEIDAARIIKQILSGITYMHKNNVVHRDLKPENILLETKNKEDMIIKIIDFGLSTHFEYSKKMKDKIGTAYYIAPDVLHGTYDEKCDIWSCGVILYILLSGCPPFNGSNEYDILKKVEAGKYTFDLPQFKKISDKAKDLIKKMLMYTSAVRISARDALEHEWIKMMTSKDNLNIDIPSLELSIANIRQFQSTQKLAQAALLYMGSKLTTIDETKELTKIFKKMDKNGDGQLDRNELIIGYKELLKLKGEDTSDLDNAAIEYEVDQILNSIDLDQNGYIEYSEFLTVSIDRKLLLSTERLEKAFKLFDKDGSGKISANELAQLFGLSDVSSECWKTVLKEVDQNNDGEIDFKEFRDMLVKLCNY

Cn1cncc1C(=O)Nc1ccc(-c2ccc(-c3nc4ccc(C(F)(F)F)cc4[nH]3)cc2)cc1
active: growth inhibition [4] 102%
inactive: growth inhibition [1] 33% | inhibition [2] 24% | inhibition [3] 5% | outcome [5] | outcome [6] | outcome [7] | outcome [8]

CN1CCN(c2nsc3ccc(-c4ccc(NC(=O)Nc5ccccc5)cc4)cc23)CC1
inactive: inhibition [2] 38% | inhibition [3] -1% | outcome [5] | outcome [6] | outcome [7] | outcome [8]
active: growth inhibition [1] 98% | growth inhibition [4] 102%

CCCC(C)Nc1nc(C)cc(N[C@@H](Cc2ccccc2)C(=O)Nc2ccccc2)n1 (stereo not given in full)
inactive: inhibition [3] -2% | outcome [5] | outcome [6] | outcome [7] | outcome [8]
active: growth inhibition [1] 67% | inhibition [2] 50% | growth inhibition [4] 100%

CC(=O)Nc1ccc(S(=O)(=O)NC2=NC(C)(C)N(OCc3ccc(Cl)c(Cl)c3)C(N)=N2)cc1
inactive: inhibition [2] 44% | inhibition [3] 2% | outcome [5] | outcome [6] | outcome [7] | outcome [8]
active: growth inhibition [1] 98% | growth inhibition [4] 93%

CCOc1ccc(C=CC(=O)Nc2ccc3nc(N4CCOCC4)cc(C)c3c2)cc1OC
inactive: growth inhibition [1] 23% | inhibition [2] 14% | inhibition [3] 5% | outcome [5] | outcome [6] | outcome [7] | outcome [8]
active: growth inhibition [4] 92%

CCOc1cc(C)ccc1C1CCN(CCCCNC(=O)c2cnc(-c3ccc(C(F)(F)F)cc3)[nH]2)CC1
active: growth inhibition [1] 97% | growth inhibition [4] 95%
inactive: inhibition [2] 16% | inhibition [3] 2% | outcome [5] | outcome [6] | outcome [7] | outcome [8]

CCN(CC)CCON=Cc1cc(C)c2[nH]c3ccc(OCc4ccccc4)cc3c2c1C
active: growth inhibition [4] 98%
inactive: growth inhibition [1] 29% | inhibition [2] 29% | inhibition [3] 1% | outcome [5] | outcome [6] | outcome [7] | outcome [8]

COc1ccc(C(=O)N2CCC3(CC2)C(=O)N(CC(=O)NCC2CCCCC2)CN3c2ccccc2)c(OC)c1
active: growth inhibition [1] 99% | growth inhibition [4] 100%
inactive: inhibition [2] 6% | inhibition [3] 4% | outcome [5] | outcome [6] | outcome [7] | outcome [8]

CCCN1CCN(CC(O)CNC(=O)Nc2ccc(Cl)cc2)CC1 (stereo not given)
active: growth inhibition [1] 100% | growth inhibition [4] 100%
inactive: inhibition [2] 6% | inhibition [3] -3% | outcome [5] | outcome [6] | outcome [7] | outcome [8]

CN(C)Cc1c(O)ccc2oc(Cc3ccccc3)cc12
active: growth inhibition [1] 94% | growth inhibition [4] 99%
inactive: inhibition [2] 0% | inhibition [3] 0% | outcome [5] | outcome [6] | outcome [7] | outcome [8]

O=C(Nc1cccc(-c2csc(-c3ccccc3)n2)c1)c1cccs1
inactive: inhibition [2] 0% | inhibition [3] 2% | outcome [5] | outcome [6] | outcome [7] | outcome [8]
active: growth inhibition [1] 71% | growth inhibition [4] 89%

CCCCCCn1c2c(c(=N)c3c1CCC3)CCC2
active: growth inhibition [1] 83% | growth inhibition [4] 97%
inactive: inhibition [2] 32% | inhibition [3] -3% | outcome [5] | outcome [6] | outcome [7] | outcome [8]

C=CCNC(=O)C(C)c1ccc2cc(OC)ccc2c1 (stereo not given)
active: growth inhibition [1] 90% | growth inhibition [4] 92%
inactive: inhibition [2] 4% | inhibition [3] 1% | outcome [5] | outcome [6] | outcome [7] | outcome [8]

CCNC(C)(C)CN(Cc1ccc(-c2ccc(C(F)(F)F)cc2)cc1)C(=O)Cn1c(CCc2cccc(F)c2F)nc(=O)c2ccccc21
inactive: inhibition [2] 47% | inhibition [3] -7% | outcome [5] | outcome [6] | outcome [7] | outcome [8]
active: growth inhibition [1] 70% | growth inhibition [4] 97%

Fc1cccc(CNc2ncc(-c3ccsc3)c(-c3nccs3)n2)c1
inactive: inhibition [2] 15% | inhibition [3] 0% | outcome [5] | outcome [6] | outcome [7] | outcome [8]
active: growth inhibition [1] 85% | growth inhibition [4] 91%

COc1ccc(C(=O)NCCCCN2CCC(c3ccc4c(c3OC)CCCC4)CC2)cc1-c1ccc(C(F)(F)F)cc1
inactive: inhibition [3] 5% | outcome [5] | outcome [6] | outcome [7] | outcome [8]
active: growth inhibition [1] 56% | inhibition [2] 67% | growth inhibition [4] 100%

CCCC(C)NC(=O)[C@H](Cc1ccccc1)NC(=O)c1ccc(O)c(-c2ccc(OC)cc2)c1 (stereo not given in full)
active: growth inhibition [4] 85%
inactive: growth inhibition [1] 1% | inhibition [2] 12% | inhibition [3] 2% | outcome [5] | outcome [6] | outcome [7] | outcome [8]

CC(C)c1ccc(NC(=O)c2cccc(CN3CCCN(Cc4cccc(O)c4)CC3)c2)cc1
active: growth inhibition [4] 97%
inactive: growth inhibition [1] 33% | inhibition [2] 25% | inhibition [3] -2% | outcome [5] | outcome [6] | outcome [7] | outcome [8]

Cn1c(NC(=O)C2CCC(CNC(=O)c3ccc(O)c(-c4cccc([N+](=O)[O-])c4)c3)CC2)nc2ccccc21 (stereo not given)
active: growth inhibition [1] 97% | growth inhibition [4] 95%
inactive: inhibition [2] 6% | inhibition [3] -5% | outcome [5] | outcome [6] | outcome [7] | outcome [8]

CS(=O)(=O)c1ccc2c(c1)CCN(CCC1CCC(NC(=O)C(=Cc3cccc(C#N)c3)c3ccc(-c4ccccc4)cc3)CC1)CC2 (stereo not given)
active: growth inhibition [4] 99%
inactive: growth inhibition [1] 13% | inhibition [2] 24% | inhibition [3] -6% | outcome [5] | outcome [6] | outcome [7] | outcome [8]

O=C(Nc1ccccc1)Nc1cccc(-c2cc(CNCCc3ccccc3)sc2-c2ccncc2)c1
active: growth inhibition [1] 84% | growth inhibition [4] 100%
inactive: inhibition [2] 14% | inhibition [3] 7% | outcome [5] | outcome [6] | outcome [7] | outcome [8]

O=C(C=Cc1ccc(Cl)c(Cl)c1)NCCCCCN1CCC(CCCNS(=O)(=O)c2ccc(F)cc2)CC1
inactive: growth inhibition [1] 20% | inhibition [3] 4% | outcome [5] | outcome [6] | outcome [7] | outcome [8]
active: inhibition [2] 52% | growth inhibition [4] 93%

CC(C)c1ccc(NC(=O)c2ccc(C(=O)NC3CCN(CC4CCCCC4)C3)cc2)cc1 (stereo not given)
inactive: growth inhibition [1] 26% | inhibition [2] 35% | inhibition [3] 3% | outcome [5] | outcome [6] | outcome [7] | outcome [8]
active: growth inhibition [4] 93%

CCc1ccc(NC(=O)c2ccc(CN3CCCN(Cc4cccc(O)c4)CC3)cc2)cc1
inactive: inhibition [3] 0% | outcome [5] | outcome [6] | outcome [7] | outcome [8]
active: growth inhibition [1] 55% | inhibition [2] 51% | growth inhibition [4] 100%

CCCNCc1ccc(-c2ccc(CN(C(=O)c3nn(-c4ccccc4)nc3C)C3CC3)cc2)nc1
inactive: growth inhibition [1] -3% | inhibition [2] 23% | inhibition [3] -2% | outcome [5] | outcome [6] | outcome [7] | outcome [8]
active: growth inhibition [4] 101%

Cn1nc(C(F)(F)F)c(-c2ccc(F)cc2)c1NC(=O)Nc1ccccc1
inactive: inhibition [2] 3% | inhibition [3] 6% | outcome [5] | outcome [6] | outcome [7] | outcome [8]
active: growth inhibition [1] 99% | growth inhibition [4] 101%

Nc1ccc(-c2cc(Cl)cc(Cl)c2)cc1-c1cc2ccccc2[nH]1
active: growth inhibition [1] 97% | growth inhibition [4] 101%
inactive: inhibition [2] -9% | inhibition [3] 0% | outcome [5] | outcome [6] | outcome [7] | outcome [8]

CCOc1ccc2ccccc2c1C(=O)Nc1cc(C)nn1-c1nc(C)cc(=O)[nH]1
inactive: inhibition [2] 28% | inhibition [3] -1% | outcome [5] | outcome [6] | outcome [7] | outcome [8]
active: growth inhibition [1] 86% | growth inhibition [4] 93%

CCCC(=O)Nc1ccc(OCCCCN(Cc2ccccc2C(F)(F)F)c2ccc(C(F)(F)F)c(C#N)c2)cc1
inactive: inhibition [2] 6% | inhibition [3] 0% | outcome [5] | outcome [6] | outcome [7] | outcome [8]
active: growth inhibition [1] 94% | growth inhibition [4] 94%

Cc1cccc2[nH]c(-c3ccc(-c4ccc(NC(=O)CN5CCN(C)CC5)cc4)s3)nc12
active: growth inhibition [1] 86% | inhibition [2] 56% | growth inhibition [4] 95%
inactive: inhibition [3] -9% | outcome [5] | outcome [6] | outcome [7] | outcome [8]

O=C(/C=C/c1ccc(-c2nc3cc(F)c(F)cc3[nH]2)cc1)NCc1ccc(Cl)c(Cl)c1
active: growth inhibition [4] 100%
inactive: growth inhibition [1] 24% | inhibition [2] 14% | inhibition [3] 4% | outcome [5] | outcome [6] | outcome [7] | outcome [8]

Cc1nc(-c2nc(NCCc3cnccn3)ncc2-c2ccsc2)sc1C
inactive: growth inhibition [1] 40% | inhibition [2] -7% | inhibition [3] 0% | outcome [5] | outcome [6] | outcome [7] | outcome [8]
active: growth inhibition [4] 98%

O=C(Nc1nc(-c2ccccn2)cs1)c1ccc(S(=O)(=O)N2CCc3ccccc32)cc1
inactive: growth inhibition [1] 15% | inhibition [2] 47% | inhibition [3] 2% | outcome [5] | outcome [6] | outcome [7] | outcome [8]
active: growth inhibition [4] 89%

Fc1ccc2c(NN=CC=Cc3ccccc3)ccnc2c1
active: growth inhibition [1] 98% | growth inhibition [4] 101%
inactive: inhibition [2] -2% | inhibition [3] -3% | outcome [5] | outcome [6] | outcome [7] | outcome [8]

CCCCOc1cc(C)nc2ccc(NC(=O)COCC(=O)Nc3ccc4nc(C)cc(OCCCC)c4c3)cc12
inactive: growth inhibition [1] 28% | inhibition [2] -11% | inhibition [3] -3% | outcome [5] | outcome [6] | outcome [7] | outcome [8]
active: growth inhibition [4] 90%

CCCN1CCCN(Cc2cccc(NC(=O)c3ccc(-c4ccccc4)cc3)c2)CC1
active: growth inhibition [4] 92%
inactive: growth inhibition [1] 15% | inhibition [2] 34% | inhibition [3] 1% | outcome [5] | outcome [6] | outcome [7] | outcome [8]

COc1ccc2nccc(NC(=O)N3CCC(NCCOc4cc(F)cc(F)c4)CC3)c2n1
active: growth inhibition [4] 86%
inactive: growth inhibition [1] 38% | inhibition [2] 14% | inhibition [3] -2% | outcome [5] | outcome [6] | outcome [7] | outcome [8]

CCN(CC)C(C)(C)CN(Cc1ccc(-c2ccc(C(F)(F)F)cc2)cc1)C(=O)Cn1c(CCc2cccc(F)c2F)nc(=O)c2ccccc21
active: growth inhibition [1] 79% | inhibition [2] 53% | growth inhibition [4] 91%
inactive: inhibition [3] -2% | outcome [5] | outcome [6] | outcome [7] | outcome [8]

CCc1ccc(C2CCN(CCCCNC(=O)c3ccc(-c4ccc(C#N)cc4)cc3)CC2)c(OCCO)c1
active: growth inhibition [1] 61% | growth inhibition [4] 94%
inactive: inhibition [2] 24% | inhibition [3] -4% | outcome [5] | outcome [6] | outcome [7] | outcome [8]

COC(=O)c1cccc(OCCNC2CCN(C[C@H](O)c3ccnc4ccc(OC)cc34)CC2)c1
active: growth inhibition [1] 96% | growth inhibition [4] 100%
inactive: inhibition [2] -7% | inhibition [3] -10% | outcome [5] | outcome [6] | outcome [7] | outcome [8]
